# Measured potencies and affinities stand elsewhere.
# Tested on: Klebsiella pneumoniae
# Details: Concentration 32 ug.mL-1; ASSAY_TEST Inhibition of Bacterial Growth; detection method Absorption (OD600); MEDIA CAMHB; plate type 384well; NBS; CORNING #3640; time 18 hr
row,SMILES,Inhibition
1,C#CCN(C)Cc1cc2cc(O)ccc2n1C.Cl,13.12%
2,C#CCNc1nc(NCC#C)c(C#N)cc1C#N,-4.98%
3,CC(C(=O)O)c1c[nH]c2ccccc12 (stereo not given),21.1%
4,CC(C)NNC(=O)Cc1c[nH]c2ccccc12,18.29%
5,COc1ccc2c(c1)cc(CO)n2C,4.36%
6,Cc1ccc2nc(Cl)c(/C=N/N)cc2c1,10.01%
7,N#CC1(Br)C(=NBr)Oc2ccc3ccccc3c2C1c1cccc([N+](=O)[O-])c1 (stereo not given),8.04%
8,COc1ccc2c(c1)cc(CN(C)C)n2C,9.15%
9,C#CCNc1ncccn1,20.12%
10,Cc1nn(-c2ccccc2)c2nc(C)n3nc(-c4ccccc4)nc3c12,3.45%
11,CC(C)(C)OC(=O)Nc1ccccn1,24.53%
12,CC1=N/C(=C(\C)c2ccccc2)C(=O)O1,-1.65%
13,C#CCNC(=O)c1cc2cc(OCCCC3CCN(Cc4ccccc4)CC3)ccc2[nH]1,4.92%
14,CCOC(=O)C1=C(C)OC(N)=C(C#N)C1c1cccnc1 (stereo not given),0.99%
15,CN(C)c1cccc(C(=O)c2cccc(N(C)C)c2)c1,6.77%
16,COc1ccccc1C1c2c(ccc3ccccc23)OC(=N)C1(Br)C#N (stereo not given),13.77%
17,COc1ccc2cc(C3C(C(C)=O)=C(C)Oc4nc5c(c(N)c43)CCCCC5)c(Cl)nc2c1 (stereo not given),0.78%
18,N#Cc1cccnc1N,16.36%
19,CCOC(=O)/C(C#N)=C\c1ccc(C)cc1,18.72%
20,O=C(Cc1cccc2ccccc12)N/N=C/c1c[nH]c2ccccc12,10.96%

# Reference: ChEMBL document CHEMBL4513135, “CO-ADD screening of IQOG CSIS (Spain) compounds”
